High-throughput results deposited in PubChem BioAssay by The Scripps Research Institute Molecular Screening Center.
Hits are enriched below; roughly 4.5% of the tested compounds scored in any of these assays.
hgDAF-12 ag: activates the H. glycines DAF-12 receptor ligand-binding domain. HEK293 GAL4-hgDAF12 UAS-luciferase reporter, agonist luminescence; normalized to butyrate control. activation, % at 6.8 µM. hit rate 1.8% among 370,000. AID 687014;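 active = activation above a cutoff set at the mean of all screened compounds plus 3 SD, cut at about 10% in these data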
DAX1 inh-1: blocks DAX1 repression of SF-1 activated StAR promoter. HEK293T StAR-luciferase reporter, SF-1/DAX-1 repression relief. inhibition, % at 6.8 µM. hit rate 1.1% among 370,000;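 active = inhibition above the mean over all tested compounds plus 3 SD, cut at about 3.6% in these data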;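 also: higher inhibition means more luminescence from relief of DAX-1 repression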
DAX1 inh-2: NR0B1 (DAX1) inhibition | AID 504766 | P51843 | hit rate 0.99% among 340,000 | inhibition, % at 6.75 µM | HEK293 Gal4-DAX1 luciferase reporter, luminescence;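 active = inhibition above the mean over all tested compounds plus 3 SD, cut at about 4.2% in these data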;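 also: inhibition shows as a rise in luminescence from relieved DAX1 repression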
hcDAF-12 act: H. contortus DAF-12 activation, primary screen | HEK293 hcDAF-12 lit1-tk-luc reporter, luminescence; 0% DMSO, 100% Δ7-dafachronic acid | activation, % at 6.8 µM | hit rate 1.4% among 370,000;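 active = activation above the mean of all tested compounds plus 3 SD, cut at about 5.5% in these data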
FXN GAA850 act: frataxin GAA850 promoter activation; hit rate 0.56% among 360,000; HEK293 lucGAA850 FXN promoter luciferase reporter, 24 h; percent of 10 µM SAHA response; activation, % at 6 µM;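 active = activation above the average of all compounds screened plus 3 SD, cutoff fixed separately per campaign, cut at about 7.5% in these data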
ssDAF12 agonist: S. stercoralis DAF-12 activation, primary screen | hit rate 1% among 370,000 | HEK293 ssDAF-12/GRIP1 lit1-tk-luc reporter, luminescence; % of 3 µM dafachronic acid response | activation, % at 6.8 µM | AID 652126;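 active = activation above the mean over all tested compounds plus 3 SD, cut at about 0.9% in these data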
hgDAF12 ag: hgDAF-12 agonism, confirmation assay; shares compounds with hgDAF-12 ag; HEK293 GAL4-hgDAF12 luciferase reporter, agonist mode; percent of butyrate response; activation, % at 6.8 µM; hit rate 80% among 3,300; AID 743050;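 active = mean activation over triplicate wells above the hit cutoff derived from the earlier primary screen, cut at about 11% in these data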
LXR ag 2: activates human LXR-beta, counter-screen for DAF-12 agonists | shares compounds with hgDAF-12 ag | HEK293 Gal4-LXR luciferase reporter, 24 h | activation, % at 6.8 µM | 3,300 tested, under 10 active;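 active = mean activation of the triplicate above a set limit carried over from the primary screen, none filed active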
Target sequence (P55055 whole entry, looked up, the tested form may be a part): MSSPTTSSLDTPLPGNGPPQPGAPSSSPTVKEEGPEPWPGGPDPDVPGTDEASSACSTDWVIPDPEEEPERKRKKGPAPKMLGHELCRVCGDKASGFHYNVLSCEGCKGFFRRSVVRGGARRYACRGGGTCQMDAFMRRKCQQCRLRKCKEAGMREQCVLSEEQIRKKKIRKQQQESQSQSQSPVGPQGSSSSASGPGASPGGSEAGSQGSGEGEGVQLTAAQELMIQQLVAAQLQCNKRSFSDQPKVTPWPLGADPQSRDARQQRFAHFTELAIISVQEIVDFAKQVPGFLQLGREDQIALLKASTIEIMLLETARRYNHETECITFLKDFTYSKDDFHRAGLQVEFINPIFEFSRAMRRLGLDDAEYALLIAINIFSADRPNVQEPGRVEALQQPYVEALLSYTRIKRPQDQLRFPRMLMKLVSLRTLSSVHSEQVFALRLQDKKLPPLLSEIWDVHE
Of the large screens only hits and unclear results are named; the others gave an inactive call (follow-up assays come after a bar, where shown).

Cc1ccccc1/C=N\NC(=O)c1csnn1	hgDAF-12 ag 14 | hgDAF12 ag inactive | LXR ag 2 inactive
C[C@H]1CCCCO[C@@H](CN(C)S(=O)(=O)c2ccc(Cl)cc2)[C@@H](C)CN([C@@H](C)CO)C(=O)c2cc(NS(=O)(=O)c3ccccc3)ccc2O1	none
COc1cccc(C2c3c(ncn(-c4ccccc4)c3=N)Oc3ccc4ccccc4c32)c1OC (configuration not stated)	none (no result: DAX1 inh-1, DAX1 inh-2, FXN GAA850 act)
c1ccc(-n2cnc3cc(NCc4ccco4)ccc32)cc1	hgDAF-12 ag 17, DAX1 inh-1 4.5 | hgDAF12 ag inactive | LXR ag 2 inactive
CCOC(=O)[C@@]12CN(C(=O)OC(C)(C)C)CC=C1N(Cc1ccc(OC)cc1)C(=O)[C@H]2CC(=O)NCCc1ccccc1OC	none (no result: DAX1 inh-2, FXN GAA850 act)
N#C/C(=C\c1ccc(OCc2ccc(C(=O)O)cc2)cc1)C(=O)NCc1ccccc1	none
CC(C)(C)NC(=S)NCCc1ccccc1	hgDAF-12 ag 13.6 | hgDAF12 ag 11.2 | LXR ag 2 inactive
c1ccc(CCSc2nccn2-c2ccccc2)cc1	hgDAF-12 ag 14, hcDAF-12 act 5.8 | hgDAF12 ag 14 | LXR ag 2 inactive
Cc1ccc(C(=O)Nc2nc(C)c(C(=O)Nc3ccc4c(c3)CCC4)s2)cc1	hgDAF-12 ag 16.9, ssDAF12 agonist 1.3 | hgDAF12 ag 17.0 | LXR ag 2 inactive
CCc1ccc(-c2cc(C(=O)N/N=C/c3c[nH]c4ccccc34)[nH]n2)cc1	hgDAF-12 ag 18 | hgDAF12 ag inactive | LXR ag 2 inactive
COC(=O)[C@]12C[C@H](CC(=O)N3CCOCC3)C(=O)N(Cc3ccc(Cl)cc3Cl)C1=C[C@H](C(C)(C)C)O[C@@H]2C	none (no result: DAX1 inh-2, FXN GAA850 act)
COC(=O)C1Cc2c([nH]c3ccccc23)CN1 (configuration not stated)	none
Cc1cccn2cc(-c3ccc(S(=O)(=O)N4CCOCC4)cc3)nc12	none
COc1c(Cl)cccc1-c1cn2ccc(C)cc2n1	hgDAF-12 ag 13.6, hcDAF-12 act 6.4, ssDAF12 agonist 1.3 | hgDAF12 ag 15.4 | LXR ag 2 inactive
C[C@H]1COc2cc(Br)ccc2S(=O)(=O)N1Cc1cn(Cc2ccc(C(F)(F)F)cc2)nn1	none (no result: DAX1 inh-2, FXN GAA850 act)
O=C(CSc1cn(CC(=O)N2CCOCC2)c2ccccc12)N1CCOCC1	none
C/C(=N\NC(=O)c1ccco1)c1ccc(NC(=O)c2ccccc2)cc1	hgDAF-12 ag 14 | hgDAF12 ag inactive | LXR ag 2 inactive
Cc1ccc2c(c1)C(CS(=O)(=O)NCC(C)C)NC2 (configuration not stated)	none (no result: DAX1 inh-2, FXN GAA850 act)
CC(=O)Nc1cccc(-c2cn3ccc(C)cc3n2)c1	hgDAF-12 ag 13.9, DAX1 inh-1 3.9 | hgDAF12 ag 12.2 | LXR ag 2 inactive
COc1ccc(OCc2ccc(/C=N\NC(=O)c3sccc3C)o2)cc1	hgDAF-12 ag 13.9 | hgDAF12 ag inactive | LXR ag 2 inactive
O=C(N/N=C/c1ccccc1)c1n[nH]c2c1CCCC2	hgDAF-12 ag 17, ssDAF12 agonist 1.1 | hgDAF12 ag 16 | LXR ag 2 inactive
Cc1cccc(NC(=O)c2sc3nc(N)c(C#N)cc3c2N)c1	hgDAF-12 ag 20.6 | hgDAF12 ag inactive | LXR ag 2 inactive
CCSc1nc(=S)n(Cc2ccccc2)c(C)c1C(C)=O	none
C=CCN1C(=O)[C@@H](CC(=O)NCc2cccs2)[C@]2(C(=O)OC)CCCCC=C12	none (no result: DAX1 inh-2, FXN GAA850 act)
C/C(=N/NC(=O)c1ccoc1C)c1ccc(NC(=O)c2ccncc2)cc1	hgDAF-12 ag 17, DAX1 inh-1 3.8, hcDAF-12 act 6.4, ssDAF12 agonist 1.3 | hgDAF12 ag inactive | LXR ag 2 inactive
O=C(Nc1ccc2c(c1)OCO2)N1CCN(Cc2ccco2)CC1	hgDAF-12 ag 20 | hgDAF12 ag 14 | LXR ag 2 inactive
COC(=O)C1CN(Cc2cn(Cc3ccc(F)cc3)nn2)CCS(=O)(=O)N1Cc1ccc(OC)cc1 (configuration not stated)	none (no result: DAX1 inh-2, FXN GAA850 act)
Cc1c[nH]c2ccccc12	none (no result: hgDAF-12 ag, DAX1 inh-1, hcDAF-12 act, ssDAF12 agonist)
